Results taken from PubChem BioAssay (NCATS).
Records with an inconclusive call do not appear. Active and inactive are the calls of the source. Calls come from the whole dose curve; as a rule, active = well fitted curve in the direction sought with a large enough effect; inconclusive = small, poorly fitted or top-dose-only effect, or another doubt; inactive = no such curve, though single readings can be large; an effect the other way counts as inactive or inconclusive.

Legend:
[1] = system: HEK293T; assay: qHTS assay to identify novel small-molecules to repurpose for Merkel cell carcinoma treatment (AID 1296009); settings: MCC and control cell lines, CellTiter-Glo viability, 72 h; series mostly up to 44.8 µM; note: nearly all actives have a fitted effect of over 60% in size
How it was run: (§1)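 Cells were treated for 72 hr at 37 degree celsius with compounds in 8- or 11-point dose response. Viability was read by CellTiter-Glo luminescence, normalized to no-cell (cytotoxicity) and DMSO controls.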

[2] = system: NIH3T3; assay: as above; settings: MCC and control cell lines, CellTiter-Glo viability, 72 h; at 44.8 µM (top of the series) unless noted
How it was run: as §1

[3] = system: C33A; assay: Primary qHTS to identify gynecologic anti-cancer compounds using libraries of approved drugs and bioactive compounds (AID 1345084); settings: Gynecologic cancer cell panel viability, ATPlite luminescence, 48 h; series mostly up to 57.5 µM; note: % is set by controls: 0 for no effect and ±100 for the full control effect; nearly all actives have a fitted effect of over 55% in size
How it was run: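 ATP-based viability (ATPlite), 1,000 cells/well, 16 h pre-incubation, 48 h compound at 37 C, 5% CO2, 15 min RT before read.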

CC1CCC2(C(=O)OC3OC(COC4OC(CO)C(O)C(O)C4O)C(O)C(O)C3O)CCC3(C)C(=CCC4C5(C)CCC(O)C(C)(C(=O)O)C5CCC43C)C2C1(C)O (configuration not stated)
inactive: outcome [1] inactive [at 9.27 µM] | outcome [2] inactive [at 9.27 µM] | activity change, negative = cytotoxicity [3] -3.16% [at 11.6 µM]

C=CC1(C)CC2=CCC3C(C)(C(=O)O)CCCC3(C)C2CC1OC(C)=O (configuration not stated)
inactive: Potency [1] | outcome [2] | Potency [3]

CN1C(=O)c2ccccc2-n2c(nc3ccccc3c2=O)[C@@]12O[C@H]2c1ccccc1
inactive: Potency [1] | outcome [2] | Potency [3]

C[C@@H]1O[C@@H](O[C@@H]2[C@@H](O)[C@@H](O)[C@H](O[C@@H]3[C@@H](O)[C@@H](O[C@]4(CO)O[C@H](CO)[C@@H](O)[C@@H]4OC(=O)/C=C/c4ccc(O)cc4)O[C@H](CO)[C@H]3OC(=O)/C=C/c3ccc(O)cc3)O[C@H]2C)[C@H](O)[C@H](O)[C@H]1O
inactive: outcome [1] inactive [at 9.27 µM] | outcome [2] inactive [at 9.27 µM] | activity change, negative = cytotoxicity [3] 0.544% [at 11.6 µM]

CC1CCC2C(C)(C)C(O)CCC2(C)C12Cc1c(O)cc3c(c1O2)CN=C3N (configuration not stated)
inactive: Potency [1] | outcome [2] | Potency [3]

COc1cc(-c2cccc(O)c2)cc2c1OCO2
inactive: Potency [1] | outcome [2] | Potency [3]

CC(=O)O[C@H](C[C@@H](C)[C@H]1C(=O)[C@H](O)[C@@]2(C)[C@@H]3CCC4C(C)(C)[C@@H](O[C@@H]5OC[C@H](O)[C@H](O)[C@H]5O)CC[C@@]45C[C@@]35CC[C@]12C)[C@@H]1OC1(C)C (some centres not stated)
inactive: Potency [1] | outcome [2] inactive [at 17.4 µM] | Potency [3]

O=C(/C=C/c1ccccc1)OCC1=CC[C@@H]2C(C(=O)O)=CO[C@@H](O[C@@H]3O[C@H](CO)[C@@H](O)[C@H](O)[C@H]3O)[C@H]12
inactive: Potency [1] | outcome [2] inactive [at 17.4 µM] | Potency [3]

COc1cc(/C=C/C(=O)OC2CC3CCC2(C)C3(C)C)ccc1O (configuration not stated)
inactive: Potency [1] | outcome [2] | Potency [3]

CC1CCC2C(C(=O)O)=CC3CC(C)(C)CC132 (configuration not stated)
inactive: Potency [1] | outcome [2] | Potency [3]

CC1(C)CCC(C)(C)c2cc([C@@H](O)C(=O)Nc3ccc(C(=O)O)cc3F)ccc21
inactive: Potency [1] | outcome [2] | Potency [3]

Cc1coc2c1CC1OC1(C)CCC1OC1(C)C2 (configuration not stated)
inactive: Potency [1] | outcome [2] | Potency [3]

COc1cc(CC(COC2OC(CO)C(O)C(O)C2O)c2cc(/C=C/CO)cc(OC)c2O)ccc1O (configuration not stated)
inactive: Potency [1] | outcome [2] inactive [at 17.4 µM] | Potency [3]

O=C(NCc1ccc(OC(F)(F)F)cc1)C1c2ccccc2C(=O)N1C1CCOCC1 (configuration not stated)
inactive: Potency [1] | outcome [2] | Potency [3]

CC1=CC(=O)CC(C)(CO[C@@H]2O[C@H](CO)[C@@H](O)[C@H](O)[C@H]2O)C1(O)/C=C/C(C)=C/C(=O)O (some centres not stated)
inactive: Potency [1] | outcome [2] inactive [at 17.4 µM] | Potency [3]

N#Cc1ccc2[nH]c(O)c(-c3ccc(CN4CCOCC4)cn3)c2c1
inactive: Potency [1] | outcome [2] | Potency [3]

CN1C(=O)N[C@@H](Cc2c[nH]c3c(Cl)cccc23)C1=O
inactive: Potency [1] | outcome [2] | Potency [3]

CCC(=O)NS(=O)(=O)c1ccc(-c2c(-c3ccccc3)noc2C)cc1
inactive: Potency [1] | outcome [2] | Potency [3]

C/C(=C\CCC(C(=O)O)C1CCC2(C)C3=C(CCC12C)C1(C)CCC(=O)C(C)(C)C1CC3)C(=O)O (configuration not stated)
inactive: Potency [1] | outcome [2] inactive [at 17.4 µM] | Potency [3]

OC[C@H]1O[C@@H](Oc2ccc(O)c3cccc(O)c23)[C@H](O)[C@@H](O)[C@@H]1O
inactive: Potency [1] | outcome [2] | Potency [3]

C[C@@H]1CC[C@]2(C(=O)O)CC[C@]3(C(=O)O)C(=CCC4[C@@]5(C)CC[C@H](O[C@@H]6O[C@@H](C)[C@H](O[C@@H]7O[C@H](CO)[C@@H](O)[C@H](O)[C@H]7O)[C@@H](O)[C@H]6O)C(C)(C)C5CC[C@]43C)C2[C@H]1C (some centres not stated)
inactive: Potency [1] | outcome [2] inactive [at 17.4 µM] | Potency [3]

CCN(c1cc(C#CCN2CCOCC2)cc(C(=O)NCc2c(C)cc(C)[nH]c2=O)c1C)C1CCC(N(C)CCOC)CC1 (configuration not stated)
inactive: Potency [1] | outcome [2] | Potency [3]

C=C1CCC2C(C)(COC3OC(COC(=O)CC(=O)O)C(O)C(O)C3O)CCCC2(C)C1CCC1=CCOC1=O (configuration not stated)
inactive: Potency [1] | outcome [2] inactive [at 17.4 µM] | Potency [3]

CO[C@@]12CC3[C@@H]([C@@H](O)[C@@H](OC(C)=O)C4[C@](C)(COC(C)=O)CCC[C@]34C)[C@@H](C)C1=CC(=O)O2 (some centres not stated)
inactive: Potency [1] | outcome [2] inactive [at 17.4 µM] | Potency [3]
